The results in this text go back to the antibiotic and cytotoxicity screens of Wong et al. (2023).

Molecules are shown by their SMILES. The whole screen tested about 39,000 compounds, of which about 3,300 (8.5%) were called active. For the sample, actives were picked, then their nearest neighbours and some compounds at random.

This experiment has as its system HepG2. The experiment is described as follows: cytotoxicity call (relative viability < 0.9). The conditions noted are these: 10 µM.
Consider `CO[C@H]1CN(C)C(=O)c2cc(NC(=O)NC3CCCCC3)ccc2OC[C@@H](C)N(CCc2ccccc2)C[C@@H]1C`, for which the cytotoxicity call was “inactive”.

Turning to `C[C@@H]1CCCCO[C@H](CN(C)C(=O)c2ccccc2)[C@@H](C)CN([C@H](C)CO)C(=O)c2cc(NC(=O)c3ccccc3)ccc2O1`, the cytotoxicity call is “inactive”.

Regarding `COc1ccc(S(=O)(=O)N(C)C[C@@H]2OCCCC[C@H](C)Oc3ccc(NC(=O)Nc4ccc(C(F)(F)F)cc4)cc3C(=O)N([C@@H](C)CO)C[C@@H]2C)cc1`, the cytotoxicity call was “active”.

As for `Cc1noc(C)c1NC(=O)Nc1ccc2c(c1)C(=O)N([C@@H](C)CO)C[C@H](C)[C@@H](CN(C)Cc1ccc(Cl)c(Cl)c1)OCCCC[C@H](C)O2`, the cytotoxicity call was “inactive”. With `C[C@@H]1CCCCO[C@H](CN(C)C(=O)C2CCCCC2)[C@H](C)CN([C@@H](C)CO)C(=O)c2cc(NC(=O)Nc3ccc4c(c3)OCO4)ccc2O1`, the cytotoxicity call was “inactive”. As to `C[C@H]1CN([C@@H](C)CO)S(=O)(=O)c2ccc(C#CCC3CCCC3)cc2O[C@H]1CN(C)C(=O)c1cnccn1`, the cytotoxicity call is “inactive”. With `COc1ccc(cc1)CN1CC[C@]2(CC1)CN([C@H](CO)c1[nH]c3cc(ccc3c12)OC)C(=O)Nc1ccc(cc1)F`, the cytotoxicity call is “active”. Regarding `CC(C)NC(=O)Nc1ccc2c(c1)CC(=O)N([C@@H](C)CO)C[C@@H](C)[C@@H](CN(C)C(=O)Nc1ccc3c(c1)OCO3)O2`, the cytotoxicity call is “inactive”. As to `COc1ccc(S(=O)(=O)N(C)C[C@@H]2Oc3ccc(NS(=O)(=O)c4c(C)noc4C)cc3C(=O)N([C@@H](C)CO)C[C@@H]2C)cc1`, the cytotoxicity call is “inactive”. For `C[C@@H]1[C@@H]([Si](C)(C)F)[C@H](CC(=O)N2Cc3ccccc3C[C@H]2CO)O[C@@]12C(=O)N(c1ccccc1)c1ccccc12`, the cytotoxicity call was “inactive”.

In the case of `CN(C)CCCCCCNC(=O)[C@@H]1C[C@@H]2C(=O)N[C@@H](CCCC[N+](C)(C)C)C(=O)N2[C@@H]1c1cccc(OCCO)c1`, the cytotoxicity call was “inactive”. In the case of `O=C(O)Cc1ccc(CO)cc1`, the cytotoxicity call was “inactive”. Regarding `C[C@@H]1CN([C@H](C)CO)C(=O)Cc2cc(NC(=O)Nc3cccc4ccccc34)ccc2O[C@@H]1CN(C)Cc1ccc(C(=O)O)cc1`, the cytotoxicity call is “inactive”. For `Cc1ccc(S(=O)(=O)Nc2ccc3c(c2)C(=O)N([C@H](C)CO)C[C@@H](C)[C@@H](CN(C)Cc2ccc(Cl)c(Cl)c2)O3)cc1`, the cytotoxicity call is “active”. To `COc1ccc(cc1)CN1CC[C@]2(CC1)CN([C@@H](CO)c1[nH]c3cc(ccc3c12)OC)C(=O)Nc1ccc(cc1)F` belongs “active”; to `Cc1ccc(S(=O)(=O)Nc2ccc3c(c2)C(=O)N([C@H](C)CO)C[C@@H](C)[C@H](CN(C)C(=O)Nc2ccc4c(c2)OCO4)OCCCC[C@@H](C)O3)cc1`, “inactive”; to `C[C@@H]1CCCCO[C@@H](CN(C)Cc2ccc3c(c2)OCO3)[C@@H](C)CN([C@@H](C)CO)C(=O)c2cc(NC(=O)C3CCCCC3)ccc2O1`, “inactive”. To `COc1nn(C)cc1C(=O)Nc1ccon1` belongs “inactive”; to `CNC(=O)C[C@H]1CC[C@@H]2[C@H](COc3ccc(NC(=O)c4ccc(C(F)(F)F)cc4)cc3C(=O)N2C)O1`, “inactive”.

As to `C[C@H](CO)N1C[C@H](C)[C@H](CN(C)Cc2ccc3c(c2)OCCN3C)OCc2ccccc2-c2c(n(C)c3ccccc23)C1=O`, the cytotoxicity call is “inactive”. With `C[C@@H]1CCCCO[C@@H](CN(C)CC2CC2)[C@@H](C)CN([C@H](C)CO)C(=O)c2cc(NC(=O)Nc3cccc4ccccc34)ccc2O1`, the cytotoxicity call is “inactive”. Next, `CS(=O)(=O)N1CCn2cc(Cn3cccn3)nc2C1`: “inactive”. As for `Cc1ccc(S(=O)(=O)N(C)C[C@H]2OCCCC[C@H](C)Oc3ccc(NC(=O)Cc4ccccc4)cc3C(=O)N([C@@H](C)CO)C[C@H]2C)cc1`, the cytotoxicity call is “inactive”. To `C[C@@H]1CN([C@@H](C)CO)C(=O)c2cccc(NC(=O)c3cnccn3)c2O[C@@H]1CN(C)Cc1ccncc1` belongs “inactive”; to `COc1ccccc1CNS(C)(=O)=O`, “inactive”.

For the molecule `C[C@H](CO)N1C[C@H](C)[C@@H](CN(C)Cc2ccccc2)Oc2cc(C#CC(C)(C)O)ccc2S1(=O)=O`, the cytotoxicity call was “inactive”. Regarding `CCOC(=O)C1=C(COCCN)NC(C)=C(C(=O)OC)C1c1ccccc1Cl.O=S(=O)(O)c1ccccc1` (configuration not stated), the cytotoxicity call is “active”.

For `C[C@@H]1CN([C@@H](C)CO)C(=O)c2cccc(NC(=O)Nc3ccc(C(F)(F)F)cc3)c2O[C@@H]1CN(C)Cc1ccc(C(F)(F)F)cc1`, the cytotoxicity call is “inactive”. Consider `C[C@H](CO)N1C[C@H](C)[C@H](CN(C)Cc2ccc(C(=O)Nc3ccccc3N)cc2)Oc2ccc(NC(=O)Nc3ccc(C(F)(F)F)cc3)cc2CC1=O`, for which the cytotoxicity call was “active”.

With `CCS(=O)(=O)N1C[C@]2(CN(C2)C(=O)Nc2ccc(cc2F)F)c2c(n(c3cc(ccc23)OC)C)[C@@H]1CO`, the cytotoxicity call was “inactive”. Turning to `C[C@@H]1CN([C@H](C)CO)C(=O)c2cccc(NC(=O)c3cnccn3)c2O[C@@H]1CN(C)Cc1ccc2c(c1)OCO2`, the cytotoxicity call was “inactive”. `CCCCCCCCCCCCCCCc1cccc(OCC)c1C(=O)Nc1ccc(Cl)c(C(F)(F)F)c1`: the cytotoxicity call was “inactive”. With `CC(C)C[C@H]1NC(=O)[C@@H](CCCN)NC(=O)[C@H](C(C)C)NC(=O)[C@H]2CCCN2C(=O)[C@@H](Cc2ccccc2)NC(=O)[C@@H](CC(C)C)NC(=O)[C@@H](CCCN)NC(=O)[C@H](C(C)C)NC(=O)[C@H]2CCCN2C(=O)[C@@H](Cc2ccccc2)NC1=O`, the cytotoxicity call is “active”.

`C[C@@H]1CN([C@H](C)CO)C(=O)c2cc(NC(=O)Nc3ccc(F)cc3)ccc2O[C@@H](C)CCCCO[C@@H]1CN(C)C(=O)C1CCCCC1`: the cytotoxicity call was “inactive”. Consider `C[C@@H]1CCCCO[C@H](CN(C)C(=O)NC2CCCCC2)[C@H](C)CN([C@H](C)CO)C(=O)c2cc(NS(=O)(=O)c3ccc(F)cc3)ccc2O1`, for which the cytotoxicity call is “active”. To `C[C@H](CO)N1C[C@H](C)[C@@H](CN(C)Cc2ccc(-c3ccccc3)cc2)Oc2c(NS(=O)(=O)c3ccc(F)cc3)cccc2C1=O` belongs “active”; to `O=C(CCCCCNC(=O)OCc1ccc(CO[C@@H]2C[C@H](C3CCCCC3)C=C(C(=O)N3CCN(Cc4ccccc4)CC3)O2)cc1)NO`, “inactive”; to `C[C@@H]1CN([C@H](C)CO)C(=O)c2cc(NC(=O)Nc3ccc(F)cc3)ccc2O[C@@H](C)CCCCO[C@@H]1CN(C)CC1CCCCC1`, “active”.

Regarding `COc1ccc(S(=O)(=O)N(C)C[C@@H]2Oc3ncc(C#CCN(C)C)cc3C(=O)N([C@H](C)CO)C[C@@H]2C)cc1`, the cytotoxicity call was “inactive”.
